Source: PubChem BioAssay AID581 (PCMD, 2007)
Hit rate of the full screen: of about 62,000 compounds, about 95 (0.2%) were called active. The sample holds actives, similar compounds and a random draw of the others, so the mix is not that of the screen. A number with no mark means an inactive call.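 How the source made its calls: active means inhibition above 20% in each of the two mixture wells holding the compound; inactive means inhibition of 20% or less in either well.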

Target: Cathepsin G (Homo sapiens) (UniProt P08311)
Sequence (P08311 21-244 limits assumed): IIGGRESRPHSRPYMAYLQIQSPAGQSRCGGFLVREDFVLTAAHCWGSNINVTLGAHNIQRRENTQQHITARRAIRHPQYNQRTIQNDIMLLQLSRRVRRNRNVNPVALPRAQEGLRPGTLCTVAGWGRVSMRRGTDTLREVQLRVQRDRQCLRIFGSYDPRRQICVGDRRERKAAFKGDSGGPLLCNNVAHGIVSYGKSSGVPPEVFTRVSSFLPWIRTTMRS
Assay: blockers of neutrophil cathepsin G protease – biochemical, pooled compound mixtures, AMC fluorescence, primary screen (AID 581);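 further: 0% = enzyme control without mixture and 100% = blank lacking enzyme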
Conditions: purified enzyme, AMC-tetrapeptide fluorescence, stronger effect = higher value, screened at 5 µM (by protocol)

SMILES	inhibition
COC(=O)c1ccc(OC(=O)c2nn(C)cc2Cl)c(OC)c1	1.08%
ON=C1/C(=N\O)CC2(C/C1=N/O)OCCO2	-0.38%
CCCCn1c(SCc2ncc(-c3ccccc3)o2)nc2cc(S(N)(=O)=O)ccc21	13.9%
Cc1nn(Cc2ccc(Cl)c(Cl)c2)c(C)c1NC(=O)c1cc(C2CC2)on1	-8.5%
CCOC(=O)c1nnn(-c2nonc2OC)c1-c1ccccc1	-2.37%
CSc1ccc(S(=O)(=O)Nc2cccc(F)c2)cc1	-1.91%
CCc1nc(Nc2ccc3nccnc3c2)c2oc3ccccc3c2n1	-2.89%
CC1(N2CCOCC2)CC2(O)C(=[N+]1[O-])CCc1nonc12 (stereo not drawn)	11.9%
CCSC1=C(C#N)C(=O)n2c1cc1c2CCCC1	0.675%
COCCNc1nc(-n2nc(C)cc2C)nc2sc3c(c12)CCCC3	-7.79%
COc1ccc(Cl)cc1NC(=O)C1CC(=O)N(c2ccc(F)cc2)C1 (stereo not drawn)	8.25%
CN(C(=O)c1ccccn1)c1nnc(-c2ccccn2)s1	10.6%
CC(=O)N1C(=O)C2(Nc3ccccc3N2)c2ccccc21	-1.99%
O=C(CC1CCCCC1)Nc1c2c(nn1-c1ccc(F)cc1)CS(=O)(=O)C2	-0.2%
CN(c1ccc(C(=O)NCCC2=CCCCC2)cc1)S(C)(=O)=O	1.87%
COc1ccc(S(=O)(=O)NC2(C(F)(F)F)N=C3SCCN3C2=O)cc1 (stereo not drawn)	11.4%
Cc1ccccc1OCCC(=O)Nc1c(C)n(C)n(-c2ccccc2)c1=O	16.9%
O=c1c2ccccc2[nH]c(=S)n1CCN1CCC(=C(c2ccc(F)cc2)c2ccc(F)cc2)CC1	13.1%
O=c1nc(N2CCOCC2)nc2n1CCO2	1.08%
O=c1ccn(Cc2ccccc2Cl)cc1	-1.12%
CC(=O)N1CSCC1C(=O)O (stereo not drawn)	10.9%
CNC(=O)n1ccc(C(=O)N2CCCCC2)n1	11%

SMILES	inhibition
N#Cc1c(/N=C/N2CCCC2)oc(-c2ccccc2)c1-c1ccccc1	9.67%
COc1ccc(CCN=C2SCC(=O)N2C)cc1OC	11.6%
COCCn1c(SCC(=O)Nc2cc(Cl)ccc2OC)nc2c(c1=O)SC(C)C2 (stereo not drawn)	9.03%
O=C(Cn1c(-c2ccc(Cl)cc2)noc1=O)N1CCN(c2ccccc2F)CC1	7.96%
Cn1c(=O)[nH]c(=O)c2c1nc(N(CCO)Cc1ccccc1)n2Cc1ccccc1Cl	5.71%
CCN1CCN(C(=O)c2ccccc2N(C)S(=O)(=O)c2ccc(C)cc2)CC1	3.35%
N#CC1=C(N)Oc2n[nH]c(CSc3ccccc3)c2C12C(=O)Nc1ccccc12 (stereo not drawn)	13.8%
O=C(CSc1nnc(-c2cccs2)n1Cc1ccco1)c1ccc2c(c1)OCO2	7.29%
CC1(C)CC(=O)C=C(NC2CC(C)(C)NC(C)(C)C2)C1	6.34%
COCC(=O)Nc1nnc(COc2ccccc2)s1	-21.9%
Cc1occc1C(=O)Nc1nnc(-c2ccncc2)s1	39.2%
CN(C)c1ccnc2sc3c(=O)n(Cc4ccccc4)cnc3c12	-4.39%
COc1ccc(C2C(C#N)=C(N)Oc3n[nH]c(C)c32)cc1CN1CCN(c2ccc(F)cc2)CC1 (stereo not drawn)	-3.59%
CC(C)(C)n1nnnc1C(c1ccc2ncccc2c1)N1CCSCC1 (stereo not drawn)	-7%
COc1cc(Br)cc(/C=N/c2ncn[nH]2)c1O	10.2%
CCOc1c(N2CCCCC2)c(=O)c1=O	-3.4%
C1=C(N2CCOCC2)/C(=C/c2nc3ccccc3[nH]2)CC1	12.8%
CCCN1Cc2cccc(C(=O)NCc3ccccc3)c2C1=O	-0.625%
Cc1noc(C)c1C(=O)Nc1ccccn1	-18.6%
Fc1ccc(Br)cc1/C=N/n1cnnc1	-0.86%
O=C1CCc2cc(S(=O)(=O)N3CCC(C(=O)NCc4ccccc4Cl)CC3)ccc2N1	11%
CN(c1nc2ccccc2n2c(-c3ccco3)nnc12)S(=O)(=O)c1ccccc1	-5.29%

SMILES	inhibition
O=C(c1cccnc1NCc1ccccc1)N1CCOCC1	-5%
CC(C)=C(NC(=O)c1ccco1)C(=O)NCCc1nc2ccccc2[nH]1	9.21%
Cc1c(C(=O)OCC(=O)N(CCC#N)c2ccccc2)oc2c1ccc1ccccc12	10.9%
COCCOC(=O)C1=C(C)Nc2nc(C)nn2C1c1ccccc1 (stereo not drawn)	-6.8%
CC1(C)CC(=O)C(C=NCCC2=CCCCC2)=C(O)C1	6.17%
COCCCNC(=O)CCc1nc2cccnc2n1Cc1ccc(OC)cc1	11.7%
Cc1ccc2cc3cc(C(=O)N4CCCCCC4)oc3nc2c1	8.2%
CC1CCCC(C)N1C(=O)CN1CCN(c2nc(-c3ccc(F)cc3)cs2)CC1 (stereo not drawn)	-39.9%
Cc1ccc(N2C(=O)c3oc4ccccc4c(=O)c3C2c2cccnc2)nc1 (stereo not drawn)	10.5%
CCOc1ccc(CC(=O)Nc2ccc(S(=O)(=O)Nc3cc(C)on3)cc2)cc1OCC	6.78%
Cc1cccc(-n2c(O)c(C=Nc3ccccc3N)c(=O)[nH]c2=O)c1	-2.9%
Cn1c(-c2ccc(C(=O)c3ccccc3)s2)nc2ccccc21	2.31%
CC1(C)Cc2ccccc2-c2nc(CN3CCOCC3)[nH]c(=O)c21	3.33%
CCOc1ccc(C(=O)N(Cc2ccc(N(C)C)cc2)C2CCS(=O)(=O)C2)cc1 (stereo not drawn)	7.67%
COc1ccccc1C(=O)n1nc(-c2ccccc2)nc1N	7.93%
O=C(Nc1cc(=O)[nH]c2ncnn12)c1ccccc1Cl	-3.08%
COc1ccc2nc(NC(=O)c3ccc(Br)s3)sc2c1	10.8%
O=C(Nc1ccc(S(=O)(=O)N2CCCC2)cc1Cl)C1=COCCO1	-0.78%
CN1CCN(c2nc3c(c(=O)[nH]c(=O)n3C)n2Cc2cccc3ccccc23)CC1	14.6%
Cc1cc(N=CC2=C(O)CCCC2=O)no1	14.9%
CN(Cc1ccccc1)C(=O)CCNC(=O)Cn1cnc2ccccc2c1=O	-3.7%
COc1ccc(OCCCON2C(=O)c3ccccc3C2=O)cc1	-4.08%

SMILES	inhibition
CC(=O)N(CC1CCCO1)C1(C(=O)NC2CCCC2)CCCCC1 (stereo not drawn)	10.3%
O=C1CCC(C(=O)Nc2ccc(OC(F)F)cc2)N1 (stereo not drawn)	1.46%
CCOC(=O)C1CCCN(C(=O)c2ccc(CS(=O)(=O)c3ccc(Br)cc3)o2)C1 (stereo not drawn)	7.41%
O=C(NC1CCCCC1)c1ccc2c(=O)n(CC3CCCO3)c(=O)[nH]c2c1 (stereo not drawn)	-1.31%
CCN(CC)C(=O)C1CCC(C)(C(=O)O)C1(C)C (stereo not drawn)	11.2%
Cn1c(SCc2c(F)cccc2Cl)nnc1-c1cnccn1	3.17%
CCCOc1ccc(N2CC(C(=O)Nc3ccccn3)CC2=O)cc1 (stereo not drawn)	1.22%
COc1ccc(C(=O)Cn2nnc(-c3ccc(N4CCOCC4)cc3)n2)cc1OC	2.19%
O=C(CCCN1C(=O)CSc2ncccc21)N1CCN(c2cccc(C(F)(F)F)c2)CC1	1.22%
CCC(C)Sc1nc(C)nc2c1c(=O)n(C)c(=O)n2C (stereo not drawn)	8.64%
O=C(CNCCO)NC12CC3CC(CC(C3)C1)C2	11.2%
O=C(O)CN1C(=O)CC(Cc2ccccc2)C1=O (stereo not drawn)	-0.115%
CCCNC(=O)Nc1ccccc1C(=O)Nc1ccc(OC)cc1	4.04%
C/C(N)=C(\C#N)C(=O)NCCc1ccccn1	2.5%
c1cc(-n2cnnn2)ccc1NC1=NCCC1	-2.07%
Cc1cc(=O)[nH]c(SCc2cc(Cl)ccc2OC(F)F)n1	8.17%
O=C(c1cc(-c2cccc(O)c2)on1)N1CCc2ccccc2C1	5.56%
COc1ccc2occ(C(=O)c3ccc(N=C(C)N(C)C)cc3)c2c1	-7.35%
CCN(CC(=O)Nc1ccc2c(c1)OCCO2)Cc1cc(=O)oc2cc(C)c(C)cc12	1.52%
COc1ccc(N(Cc2cc3cc(OC)ccc3[nH]c2=O)S(C)(=O)=O)cc1	-3.1%
CCC1SC2=NCCN2C1(O)c1ccc(Cl)cc1 (stereo not drawn)	1.99%
NC(=O)C1(N2CCCCC2)CCN(C(=O)c2ccc(C#Cc3ccccc3)o2)CC1	11.6%

SMILES	inhibition
COc1ccc(CC(=O)n2nc(-c3cccnc3)nc2N)cc1	14.7%
Cn1c(=O)c2c(n(Cc3ccccc3)c1=O)NC(=O)C2CC(=O)N1CCc2ccccc2C1 (stereo not drawn)	4.22%
c1ccc2cc(OCCN3CCCC3)ccc2c1	-4.75%
O=C(NCCCN1CCCCCC1)c1ccc(N2CCCC2=O)cc1	1.79%
Cc1ccc(S(=O)(=O)N2CCN(Cc3cccc(C)c3O)CC2)cc1	2.48%
CCOc1cc(CO)ccc1OCC(=O)N1CCCCC1	4.5%
COc1ccc(-n2c(SCC(=O)OC(C)C)nnc2-c2ccccn2)cc1	7.94%
Cc1nnc(NC2=NCCCCC2)o1	-1.69%
CSc1ccc(-c2c(C#N)c(N)nc3c2c(C)nn3-c2ccccc2)cc1	5.96%
CC(C)C(=O)Nc1cccc(C(=O)Nc2ccc3c(c2)OCO3)c1	10.1%
C[C@H](NC(=O)NCCc1ccccc1)C(=O)O	2.02%
COc1ccc(-c2nc(CS(=O)CC(=O)N3CCc4ccccc4C3)c(C)o2)cc1 (stereo not drawn)	2.91%
CCC(=O)N1CCc2cc(S(=O)(=O)NC(C(=O)N3CCc4ccccc4C3)C(C)C)ccc21 (stereo not drawn)	4.46%
Cc1ccc(CNC(=O)C2CCCN(S(C)(=O)=O)C2)cc1 (stereo not drawn)	-3.54%
Cc1cccc(NC(=O)CSc2nnc(CCCCCNC(=O)OC(C)(C)C)o2)c1C	6.06%
CN(C)/C=C1/Nc2ccccc2C1=O	-0.82%
COCCCn1c2nc3ccccc3nc2c2c(=O)n(Cc3ccc(Cl)cc3)c(C)nc21	7.46%
COC(=O)c1cc(NC(=O)CN2CCC(C(N)=O)(N3CCCCC3)CC2)cc(C(=O)OC)c1	-6.63%
COc1ccc(C2CC(c3ccccc3)Nc3ncnn32)cc1 (stereo not drawn)	-0.07%
CCCN1CCN(C(=O)Cn2ncc3ccccc32)CC1	-11.9%
